Assay results reported in PubChem BioAssay.
The source made the active and inactive calls.

What was measured:
[1] = test system: PRMT1 (protein arginine N-methyltransferase 1); assay: small molecules binding arginine methyltransferase PRMT1 – biochemical, small-molecule microarray, 635 nm fluorescence, primary screen (AID 1088); details: higher = more signal;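 note: binding of Prmt1 protein to compounds spotted on small-molecule microarray slides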
[2] = growth effects on S. cerevisiae YJM789 – YJM789 clinical isolate, OD600, 24 h, basal, primary screen (AID 1089); details: higher = more signal, called active from +8 up or from −8 down;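 note: growth of clinical yeast isolate S. cerevisiae YJM 789 seeded 1000 cells per well; test concentration not given here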
[3] = S. pombe growth modifiers, basal conditions – strain 972, OD600, 24 h, no modulator, primary screen (AID 1090);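 note: basal condition with compound alone and no growth modifier present; test concentration not given here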; details: S. pombe 972 growth, higher = more signal, called active from +8 up or from −8 down
[4] = budding yeast growth modifiers under rapamycin – strain BY4716, OD600, 96 h, primary screen (AID 1091); note: test concentration not given here; details: S. cerevisiae BY4716 + rapamycin, higher = more signal, called active from +8 up or from −8 down
[5] = target: Torsin-1A-interacting protein 2 (Homo sapiens) (UniProt Q8NFQ8); assay: small molecules binding lysate-expressed LULL1 – cell lysate, human LULL1 lysate, 635/667 nm fluorescence, primary screen (AID 1092); details: small-molecule microarray, hLULL1 lysate binding, 635 nm fluorescence; higher = more signal;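 note: probe is lysate of COS7 cells overexpressing human LULL1; score merges per-feature 667 nm fluorescence with signal-to-noise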
[6] = optical density change of DRC41 E. coli – strain DRC41, OD650, 24 h, E. coli filamentation project, primary screen (AID 1093);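 note: MC1000 strain lacking acrAB efflux and sulA so SOS filamentation is blocked; test concentration not given here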; details: E. coli DRC41 growth, higher = more signal, called active from +8 up or from −8 down
[7] = probe aLefty2 binding to arrayed compounds – biochemical, biotinylated probe, 635/667 nm fluorescence, primary screen (AID 1094); details: small-molecule microarray, higher = more signal;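 note: score merges spot fluorescence near 667 nm with spot signal-to-noise ratio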
[8] = test system: Noggin (protein binding on small-molecule microarray); assay: small molecules binding Noggin protein – biochemical, 635/667 nm fluorescence, primary screen (AID 1095); details: 635 nm fluorescence, higher = more signal;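 note: score merges 667 nm feature fluorescence with signal to noise over triplicate slides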
[9] = target: Neurogenic locus notch homolog protein 3 (Homo sapiens) (UniProt Q9UM47); assay: small molecules binding NOTCH3 protein – biochemical, 635/667 nm fluorescence, primary screen (AID 1096); details: small-molecule microarray, 635 nm fluorescence, higher = more signal
[10] = probe aEGFR binding to arrayed compounds – biochemical, biotinylated probe, 635/667 nm fluorescence, primary screen (AID 1097); details: small-molecule microarray, higher = more signal;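 note: probe is a biotinylated anti-EGFR antibody binding compounds printed on slides; score combines fluorescence near 667 nm and signal to noise of each spot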
[11] = test system: Plasmodium falciparum Sir2 (PF13_0152, Sir2A); assay: Plasmodium falciparum Sir2A binding compounds – biochemical, small-molecule microarray, 635 nm fluorescence, primary screen (AID 1098); details: fluorescence 635 nm, higher = more signal;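 note: score merges spot fluorescence intensity with its signal-to-noise ratio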
[12] = probe aDKK1 binding to arrayed compounds – biochemical, biotinylated probe, 635/667 nm fluorescence, primary screen (AID 1099); details: small-molecule microarray, higher = more signal;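 note: score merges 667nm spot fluorescence with signal to noise across triplicate slides; reference of the scale not given here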
[13] = probe aCHRDL2 binding to arrayed compounds – biochemical, biotinylated probe, 635/667 nm fluorescence, primary screen (AID 1100); details: small-molecule microarray, higher = more signal
[14] = change in splice reporter luminescence, either direction, cell-based, HEK293, spliceosome inhibition project, primary screen (AID 1101); details: HEK293 splicing luciferase reporter, 24 h, higher = more signal, called active from +8 up or from −8 down;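 note: HEK293 cells carrying a splicing-competent luciferase reporter gene; test concentration not given here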
[15] = target: Fibroblast growth factor 10 (Homo sapiens) (UniProt O15520); assay: compounds binding fibroblast growth factor 10 – biochemical, small-molecule microarray, 635 nm fluorescence, primary screen (AID 1102); details: FGF10 binding, fluorescence 635 nm, higher = more signal
[16] = test system: glycogen synthase kinase-3 (GSK3A per assay name; protocol says GSK3B); assay: compounds binding glycogen synthase kinase-3 – biochemical, small-molecule microarray, 635 nm fluorescence, GSK3A, primary screen (AID 1103); details: fluorescence 635 nm, higher = more signal; note: the record names both GSK3A and GSK3B
[17] = target: Epidermal growth factor receptor (Homo sapiens) (UniProt P00533); assay: compounds binding epidermal growth factor receptor – biochemical, small-molecule microarray, 635 nm fluorescence, primary screen (AID 1104); details: EGFR binding, higher = more signal;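 note: score merges 667 nm emission intensity with spot signal to noise over triplicate slides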
[18] = target: Follistatin-related protein 3 (Homo sapiens) (UniProt O95633); assay: compounds binding follistatin-related protein 3 – biochemical, small-molecule microarray, 635 nm fluorescence, primary screen (AID 1105); details: FSTL3 binding, higher = more signal;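 note: score merges emission near 667 nm and signal to noise per printed spot across three slides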
[19] = target: Dickkopf-related protein 1 (Homo sapiens) (UniProt O94907); assay: small molecules binding DKK1 protein – biochemical, small-molecule microarray, 635 nm fluorescence scan, primary screen (AID 1106); details: higher = more signal;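 note: score merges emission near 667 nm with signal to noise over three replicate slides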
[20] = test system: Inhibin beta A chain (activin A); assay: small molecules binding activin A – biochemical, small-molecule microarray, 635 nm fluorescence scan, primary screen (AID 1107); details: INHBA, higher = more signal;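 note: mouse activin A protein probed at 4.33 µg/mL on printed slides; score merges bound-protein fluorescence near 667 nm with spot signal-to-noise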

Neurogenic locus notch homolog protein 3 (Homo sapiens), sequence (Q9UM47 whole entry, looked up): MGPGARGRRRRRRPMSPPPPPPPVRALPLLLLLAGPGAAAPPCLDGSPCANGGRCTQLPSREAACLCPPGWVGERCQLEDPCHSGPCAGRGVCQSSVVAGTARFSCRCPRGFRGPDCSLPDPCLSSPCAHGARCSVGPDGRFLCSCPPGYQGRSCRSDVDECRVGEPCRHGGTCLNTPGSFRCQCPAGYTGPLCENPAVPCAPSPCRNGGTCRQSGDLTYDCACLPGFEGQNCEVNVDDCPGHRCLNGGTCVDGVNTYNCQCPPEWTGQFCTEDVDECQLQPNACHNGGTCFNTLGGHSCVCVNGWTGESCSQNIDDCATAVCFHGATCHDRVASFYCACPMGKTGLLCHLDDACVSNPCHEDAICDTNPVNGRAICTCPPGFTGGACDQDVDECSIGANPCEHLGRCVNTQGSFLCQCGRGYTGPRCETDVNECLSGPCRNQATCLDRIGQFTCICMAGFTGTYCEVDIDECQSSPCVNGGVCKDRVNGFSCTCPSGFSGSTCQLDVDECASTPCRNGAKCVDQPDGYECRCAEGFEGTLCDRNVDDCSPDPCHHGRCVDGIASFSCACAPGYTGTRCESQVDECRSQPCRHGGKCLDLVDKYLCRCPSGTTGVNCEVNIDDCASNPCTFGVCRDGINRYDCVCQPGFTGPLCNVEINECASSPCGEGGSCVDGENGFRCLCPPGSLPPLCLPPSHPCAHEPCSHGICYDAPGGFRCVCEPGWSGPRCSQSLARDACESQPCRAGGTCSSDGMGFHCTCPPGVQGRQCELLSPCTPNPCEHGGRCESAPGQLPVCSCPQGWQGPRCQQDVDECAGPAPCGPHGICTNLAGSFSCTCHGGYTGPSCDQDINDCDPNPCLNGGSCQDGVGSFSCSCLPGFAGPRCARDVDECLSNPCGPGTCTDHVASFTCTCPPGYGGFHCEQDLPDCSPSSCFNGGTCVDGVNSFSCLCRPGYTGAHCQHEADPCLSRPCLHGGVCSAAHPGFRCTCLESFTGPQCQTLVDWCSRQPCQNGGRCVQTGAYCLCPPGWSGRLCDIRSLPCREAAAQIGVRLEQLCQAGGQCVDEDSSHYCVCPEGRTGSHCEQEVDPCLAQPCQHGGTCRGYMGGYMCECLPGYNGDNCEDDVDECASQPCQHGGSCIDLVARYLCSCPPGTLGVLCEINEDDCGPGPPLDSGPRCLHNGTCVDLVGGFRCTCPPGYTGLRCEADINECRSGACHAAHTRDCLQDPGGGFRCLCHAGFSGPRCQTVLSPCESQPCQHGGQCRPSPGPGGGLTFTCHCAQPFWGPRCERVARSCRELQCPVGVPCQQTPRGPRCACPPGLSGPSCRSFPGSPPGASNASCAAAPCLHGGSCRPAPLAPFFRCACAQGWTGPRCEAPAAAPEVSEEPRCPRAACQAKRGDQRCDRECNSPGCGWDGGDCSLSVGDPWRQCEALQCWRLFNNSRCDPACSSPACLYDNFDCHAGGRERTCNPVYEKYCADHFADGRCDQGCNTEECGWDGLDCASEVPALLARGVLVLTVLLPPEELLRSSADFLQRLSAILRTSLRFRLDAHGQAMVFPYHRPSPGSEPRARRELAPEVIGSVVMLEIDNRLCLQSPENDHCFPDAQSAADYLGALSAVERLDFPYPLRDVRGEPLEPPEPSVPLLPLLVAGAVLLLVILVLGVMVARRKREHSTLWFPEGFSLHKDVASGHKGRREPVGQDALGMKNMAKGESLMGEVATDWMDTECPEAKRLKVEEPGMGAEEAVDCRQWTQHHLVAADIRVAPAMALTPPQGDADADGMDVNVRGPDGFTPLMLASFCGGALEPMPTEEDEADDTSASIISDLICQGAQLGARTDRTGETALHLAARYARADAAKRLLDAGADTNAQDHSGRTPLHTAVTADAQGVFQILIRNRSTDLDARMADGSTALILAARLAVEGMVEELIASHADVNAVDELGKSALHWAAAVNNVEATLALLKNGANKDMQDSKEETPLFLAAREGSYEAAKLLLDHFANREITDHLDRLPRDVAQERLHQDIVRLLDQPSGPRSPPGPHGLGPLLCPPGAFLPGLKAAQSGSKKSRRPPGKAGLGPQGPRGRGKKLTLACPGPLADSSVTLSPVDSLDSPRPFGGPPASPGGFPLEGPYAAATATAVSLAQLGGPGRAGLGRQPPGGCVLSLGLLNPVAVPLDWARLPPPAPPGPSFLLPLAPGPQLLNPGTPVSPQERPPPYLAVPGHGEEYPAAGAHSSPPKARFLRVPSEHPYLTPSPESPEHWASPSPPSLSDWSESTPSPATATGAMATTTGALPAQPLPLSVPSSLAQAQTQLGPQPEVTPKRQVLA
Fibroblast growth factor 10 (Homo sapiens), sequence (O15520 whole entry, looked up): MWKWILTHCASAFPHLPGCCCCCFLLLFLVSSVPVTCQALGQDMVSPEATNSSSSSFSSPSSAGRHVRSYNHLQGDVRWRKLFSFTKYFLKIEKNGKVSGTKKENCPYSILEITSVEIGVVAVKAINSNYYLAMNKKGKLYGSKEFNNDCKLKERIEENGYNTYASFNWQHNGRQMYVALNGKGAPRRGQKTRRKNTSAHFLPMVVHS
Dickkopf-related protein 1 (Homo sapiens), sequence (O94907 whole entry, looked up): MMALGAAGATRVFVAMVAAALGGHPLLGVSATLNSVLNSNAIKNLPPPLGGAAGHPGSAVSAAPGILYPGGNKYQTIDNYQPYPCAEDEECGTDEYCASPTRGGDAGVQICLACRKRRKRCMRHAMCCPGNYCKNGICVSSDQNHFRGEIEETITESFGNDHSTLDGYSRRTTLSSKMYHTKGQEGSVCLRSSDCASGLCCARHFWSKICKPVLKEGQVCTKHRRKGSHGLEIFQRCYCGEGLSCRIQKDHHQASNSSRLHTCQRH
Follistatin-related protein 3 (Homo sapiens), sequence (O95633 whole entry, looked up): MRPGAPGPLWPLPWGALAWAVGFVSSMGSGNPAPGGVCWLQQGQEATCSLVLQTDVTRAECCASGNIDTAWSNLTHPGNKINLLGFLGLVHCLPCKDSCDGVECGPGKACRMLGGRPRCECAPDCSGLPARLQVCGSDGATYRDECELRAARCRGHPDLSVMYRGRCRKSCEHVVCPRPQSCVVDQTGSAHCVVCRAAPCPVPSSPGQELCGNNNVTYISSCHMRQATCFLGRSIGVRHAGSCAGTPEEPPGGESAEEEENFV
Torsin-1A-interacting protein 2 (Homo sapiens), sequence (Q8NFQ8 whole entry, looked up): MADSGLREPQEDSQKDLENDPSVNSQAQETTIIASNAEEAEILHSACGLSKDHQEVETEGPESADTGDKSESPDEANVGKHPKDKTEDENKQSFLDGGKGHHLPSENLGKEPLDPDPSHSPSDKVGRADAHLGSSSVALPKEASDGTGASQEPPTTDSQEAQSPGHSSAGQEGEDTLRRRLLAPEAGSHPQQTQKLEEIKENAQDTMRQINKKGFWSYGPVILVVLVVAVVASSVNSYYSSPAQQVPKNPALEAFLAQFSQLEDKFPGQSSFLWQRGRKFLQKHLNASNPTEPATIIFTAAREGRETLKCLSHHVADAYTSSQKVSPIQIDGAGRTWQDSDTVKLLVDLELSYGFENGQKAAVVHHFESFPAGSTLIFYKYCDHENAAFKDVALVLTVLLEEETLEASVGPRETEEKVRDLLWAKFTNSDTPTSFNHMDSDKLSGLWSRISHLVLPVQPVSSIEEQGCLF
Epidermal growth factor receptor (Homo sapiens), sequence (P00533 whole entry, looked up): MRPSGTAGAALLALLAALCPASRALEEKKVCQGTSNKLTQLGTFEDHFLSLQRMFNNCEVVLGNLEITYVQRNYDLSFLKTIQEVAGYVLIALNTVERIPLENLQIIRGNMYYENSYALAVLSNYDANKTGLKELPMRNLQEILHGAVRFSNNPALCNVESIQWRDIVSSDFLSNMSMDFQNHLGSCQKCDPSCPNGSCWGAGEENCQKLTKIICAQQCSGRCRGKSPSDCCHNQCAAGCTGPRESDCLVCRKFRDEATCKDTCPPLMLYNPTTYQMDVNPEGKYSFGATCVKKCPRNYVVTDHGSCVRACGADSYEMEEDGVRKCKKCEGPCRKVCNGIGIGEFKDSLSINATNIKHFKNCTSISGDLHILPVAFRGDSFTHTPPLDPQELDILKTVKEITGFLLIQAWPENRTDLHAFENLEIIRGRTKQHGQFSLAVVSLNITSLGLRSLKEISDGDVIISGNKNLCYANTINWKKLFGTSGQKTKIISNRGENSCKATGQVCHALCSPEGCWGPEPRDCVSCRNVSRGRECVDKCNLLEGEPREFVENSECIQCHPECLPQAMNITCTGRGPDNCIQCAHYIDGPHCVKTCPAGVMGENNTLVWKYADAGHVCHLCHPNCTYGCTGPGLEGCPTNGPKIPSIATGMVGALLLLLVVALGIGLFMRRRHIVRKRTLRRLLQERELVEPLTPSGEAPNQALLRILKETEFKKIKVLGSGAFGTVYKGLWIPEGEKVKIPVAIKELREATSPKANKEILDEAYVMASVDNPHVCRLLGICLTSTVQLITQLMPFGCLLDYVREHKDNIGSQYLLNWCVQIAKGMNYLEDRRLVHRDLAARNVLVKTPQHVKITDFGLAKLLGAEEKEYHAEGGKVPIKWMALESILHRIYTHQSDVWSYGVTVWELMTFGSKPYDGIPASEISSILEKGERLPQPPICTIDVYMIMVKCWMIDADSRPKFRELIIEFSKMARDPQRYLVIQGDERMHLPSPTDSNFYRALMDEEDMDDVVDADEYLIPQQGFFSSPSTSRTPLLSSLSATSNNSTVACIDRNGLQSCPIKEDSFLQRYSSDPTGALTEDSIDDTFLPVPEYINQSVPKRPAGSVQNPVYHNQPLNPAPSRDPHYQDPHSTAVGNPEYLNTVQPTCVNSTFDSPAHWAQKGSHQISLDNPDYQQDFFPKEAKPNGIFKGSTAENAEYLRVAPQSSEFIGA

Row | SMILES | composite z-score [1] | z-score [2] | z-score [3] | z-score [4] | composite z-score [5] | z-score [6] | composite z-score [7] | composite z-score [8] | composite z-score [9] | composite z-score [10] | composite z-score [11] | composite z-score [12] | composite z-score [13] | z-score [14] | composite z-score [15] | composite z-score [16] | composite z-score [17] | composite z-score [18] | composite z-score [19] | composite z-score [20]
1 | C=C(CCCC)C(=O)CC[C@H](OC(C)=O)c1ccc(OCCO)cc1 | -0.0507 | -1.62 (inactive) | -6.78 (inactive) | -2.54 (inactive) | -0.835 | 2.19 (inactive) | -0.269 | -0.469 | -0.829 | -0.16 | 0.56 | -0.262 | 0.0984 | -0.942 (inactive) | -0.509 | -1.24 | -0.448 | -0.746 | -0.8 | -0.146
2 | C=CCC(OC(C)=O)[C@@H]1[C@@H](N(Cc2cccc3ccccc23)C(=O)c2cccc3ccccc23)c2cc(OCCCO)ccc2N1C(=O)c1ccc2ccccc2c1 (stereo not given in full) | 0.692 | -0.55 (inactive) | 0.672 (inactive) | -1.35 (inactive) | 1.65 | 0.195 (inactive) | -0.156 | 0.345 | -0.0325 | -0.0967 | -0.131 | 0.0281 | 0.0611 | -0.888 (inactive) | 0.523 | -0.0993 | 0.187 | 0.423 | 0.226 | 1.41
3 | CCCNC(=O)[C@@]1(Sc2ccc(C)cc2)CC(=O)N(C(C)C)[C@@H]1c1ccc(CO)cc1I | 1.28 | -1.08 (inactive) | -0.877 (inactive) | 1.79 (inactive) | 2.73 | -0.157 (inactive) | 0.0444 | -0.719 | -1.2 | -0.252 | 0.0404 | 0.832 | 1.37 | -0.0862 (inactive) | -0.72 | -1.33 | -1.71 | -1.35 | -2.76 | 0.448
4 | CC1CC/C=C\[C@H]2OC34C=CCN(C(C)(C)C)C(=O)[C@H]3N(C(CO)C(C)C)C(=O)[C@@H]4C2C(=O)O1 (stereo not given in full) | -0.447 | -1.38 (inactive) | -0.429 (inactive) | -0.851 (inactive) | 2.5 | -0.515 (inactive) | -0.147 | 0.476 | 0.551 | -0.0968 | 0.337 | -0.193 | -0.347 | 0.792 (inactive) | 0.352 | 0.156 | -0.33 | 0.27 | 0.391 | 0.524
5 | COC(=O)C(CC#Cc1ccc2c(c1)[C@]1(C(=O)N2)[C@H](c2ccc(OCCO)cc2)N2[C@H](c3ccccc3)[C@H](c3ccccc3)OC(=O)[C@H]2[C@@H]1C(=O)N1CCN(c2ncccn2)CC1)C(=O)OC | 1.55 | 0.722 (inactive) | 1.82 (inactive) | 3.83 (inactive) | 2.31 | -0.0711 (inactive) | 0.0971 | 1.36 | 1.05 | 0.153 | 1.35 | 0.841 | 0.782 | 0.0768 (inactive) | 1.14 | 1.32 | 0.331 | 1.37 | 0.982 | 0.53
